We go through 22 compounds from PubChem BioAssay (Tox21).

The structures appear in SMILES notation. “And” between values parts separate entries of the source, which are not always exact repeats. Equal entries are not always repeated. Records with an inconclusive call do not appear. The source holds several records for some structures; these can differ, active in one and inactive in another. The source made the active and inactive calls. Unless noted, calls follow the shape of the dose curve; as a rule, active = well fitted curve in the direction sought with a large enough effect in the repeat runs; inconclusive = weak or mixed curves; inactive = no such curve, though single readings can be large; an effect the other way counts as inactive or inconclusive.

The nature of assay [1]: qHTS assay to identify small molecule agonists of the hypoxia (HIF-1) signaling pathway - cell viability counter screen (AID 1224844; calls by dose curve; also: nearly all actives have a fitted effect of over 50% in size; also: potency is read from the fitted curve at half-maximal effect). The method in brief: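 HRE-bla ME-180; 0.5% dFBS; cpd 17 h, 37C, 5% CO2; CellTiter-Glo lum., 30 min RT, post-FRET read, same wells.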
A short description of assay [2]: qHTS assay to identify small molecule agonists of H2AX (AID 1224845; active = well fitted activation curve with a large enough effect in the signal ratio in the repeat runs, not every such curve was filed as active; the % refers to the signal ratio; also: potency is read from the fitted curve at half-maximal effect). Put shortly: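 Wild-type CHO-K1 cells plated overnight, then exposed 3 hr at 37C to compounds at 15 concentrations (0.76% DMSO). Lysed, then HTRF anti-pH2AX(S139)-cryptate/anti-H2AX-d2 detection after 24 hr at room temperature; emissions 665 and 620 nm.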
(qHTS replaces the single test concentration by a dilution series.)

Assay [3] is described as follows: qHTS assay to identify small molecule agonists of the hypoxia (HIF-1) signaling pathway (AID 1224846; active = well fitted activation curve with a large enough effect in the signal ratio in the repeat runs, not every such curve was filed as active; the % refers to the signal ratio). Put shortly: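 Reporter induction in HRE-bla ME-180 cells is taken as agonism: cells sit 5 hrs after plating, receive compounds or DMSO only, incubate 17 hrs at 37C under 5% CO2, and are loaded with CCF4-AM for beta-lactamase FRET measurement.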
Assay [4] is described as follows: qHTS assay to identify small molecule agonists of H2AX - cell viability counter screen (AID 1224847; calls by dose curve; also: nearly all actives have a fitted effect of over 30% in size; also: potency is read from the fitted curve at half-maximal effect). Put shortly: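 After overnight plating of 1000 CHO-K1 cells per well, a 15-concentration compound series was applied for 3 hr at 37C. Luminescence from CellTiter-Glo, read following 30 min at room temperature, reflected cell viability.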
Assay [5] is described as follows: qHTS RealTime-Glo MT Cell Viability Assay in HepG2 cells - 24 hour (AID 1224867). Also: nearly all actives have a fitted effect of over 50% in size. Also: potency is read from the fitted curve at half-maximal effect. The method in brief:
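HepG2 suspension premixed with RealTime-Glo reagents is plated at 600 cells per well and left 5 h at 37 C/5% CO2. Compounds in DMSO then go in, and bioluminescence reflecting viable cell number is recorded over 40 h.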

Assay [6] is described as follows: qHTS RealTime-Glo MT Cell Viability Assay in HEK293 cells - 32 hour (AID 1224868). Also: nearly all actives have a fitted effect of over 50% in size. Also: potency is read from the fitted curve at half-maximal effect. Put shortly: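 Reads taken at 0, 8, 16, 24, 32 and 40 h from the same wells. HEK293 cells (600/well) carried RealTime-Glo reagents from seeding, with compound added after a 5 h settle at 37 C.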
Assay [7] is described as follows: A CellTox Green Cytotoxicity Assay to monitor cytotoxicity in HEK293 cells - 0 hour (AID 1224869). Also: nearly all actives have a fitted effect of over 50% in size. Also: potency is read from the fitted curve at half-maximal effect. Put shortly: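 Tox21 screen in HEK293: membrane-impermeant cyanine dye fluoresces on binding dead-cell DNA; compound pinned 5 h post-seeding, plates held at 37 C, signal read repeatedly through 40 h.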
Assay [8] is described as follows: qHTS RealTime-Glo MT Cell Viability Assay in HepG2 cells - 40 hour (AID 1224870). Also: nearly all actives have a fitted effect of over 50% in size. Also: potency is read from the fitted curve at half-maximal effect. The method in brief:
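HepG2 cells mixed with RealTime-Glo MT reagents (NanoLuc plus cell-permeant prosubstrate) were seeded at 600 cells/well, incubated 5 h at 37 C/5% CO2, then pinned with compounds in DMSO; nonlytic luminescence tracked viability during 40 h treatment.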

Assay [9] in a line: qHTS assay to identify small molecule agonists of the estrogen related receptor (ERR) signaling pathway from Tox21 library (AID 1224849; calls by dose curve; also: nearly all actives have a fitted effect of over 15% in size). Particulars: ERR reporter cell line, ONE-Glo luciferase, 18 h; at 92.4 µM (top of the series). The method in brief:
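Tox21 compounds tested for ERR agonism in an NTP reporter cell line: 18 h treatment at 37 C, then ONE-Glo luminescence.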

The nature of assay [10]: qHTS assay to identify small molecule antagonists of the estrogen related receptor (ERR) signaling pathway from Tox21 library (AID 1224848). Also: nearly all actives have a fitted effect of over 50% in size. The method in brief: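 Tox21 10K compounds in DMSO tested for ERR pathway antagonism in NTP's ERR cell line; 18 h, 37 C exposure; ONE-Glo luminescence.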
% is scaled to controls: 0 for no effect and ±100 for the full control effect.

As for `C=CC(Cl)CCl` (stereo not given), the Potency entry in assay [1], in assay [2], in assay [4], in [5], in assay [6] and in assay [7] was “inactive” throughout. Also, in assay [8], the Potency result is “inactive”. The compound was classed as inactive in assay [3].

With `CNC(=O)Oc1cccc2c1OC(C)(C)C2`, the Potency result in assay [1], in assay [2], in [4], in assay [6], in assay [7] and in assay [8] was “inactive” throughout. Besides, in assay [3], the compound was classed as inactive. The activity change, positive = activation in assay [9] is 3.12% (inactive) and 1.27% (inactive).

As to `CCCCC(C#N)(Cn1cncn1)c1ccc(Cl)cc1` (stereo not given), the Potency result in assay [1], in assay [2], in assay [4], in assay [5], in [6] and in [7] was “inactive” throughout. In addition, in [8], the Potency entry was “inactive”. Further, in [3], the result was inactive. In addition, in assay [9], the activity change, positive = activation was -34.1% (inactive) and -20% (inactive).

`CSc1nc(NC(C)C)nc(NC(C)C)n1`: the Potency result in assay [1], in [2], in [4], in assay [6], in [7] and in [8] was “inactive” each time. The outcome in [3] was inactive. In addition, the activity change, positive = activation in [9] is -11% (inactive) and -12.6% (inactive).

For the compound `CN(C)c1ccccc1`, the Potency result in assay [1], in [2], in assay [4], in assay [5], in assay [6] and in assay [7] was “inactive” throughout. The Potency entry in [8] is “inactive”. For the same compound, the result in assay [3] was inactive. For the same compound, the activity change, positive = activation in assay [9] was -1.62% (inactive) and 6.09% (inactive).

As to `N#CCCCCC#N`, the Potency result in assay [1], in assay [2], in [4], in assay [10], in [5] and in assay [6] was “inactive” throughout. For the same compound, the Potency result in [7] and in assay [8] was “inactive” each time. For the same compound, the compound was called inactive in [3]. Besides, in [9], the activity change, positive = activation was 8.89% (inactive) and 3.44% (inactive).

Consider `Cn1c(-c2ccccc2)cc(-c2ccccc2)[n+]1C`, for which the Potency result in assay [1], in assay [2], in assay [4], in assay [5], in [7] and in [8] was “inactive” each time. The outcome in assay [3] was inactive. In addition, in assay [9], the activity change, positive = activation was -54.1% (inactive) and -52.6% (inactive). For the same compound, in [6], the Potency was 8.69 µM (active) and 24.5 µM (active).

Regarding `CC(C)(C#N)N=NC(C)(C)C#N`, the Potency result in assay [1], in assay [2], in assay [4], in assay [5], in assay [6] and in [7] was “inactive” each time. Besides, the Potency entry in [8] is “inactive”. The outcome in assay [3] was inactive.

For the compound `O=C1Nc2ccc(Cl)cc2C(c2ccccc2)=NC1O` (stereo not given), the Potency result in assay [1], in [2], in [4], in [5], in [6] and in [7] was “inactive” in each case. The Potency entry in [8] is “inactive”. In addition, in assay [3], the outcome was inactive. The activity change, positive = activation in [9] was -20.3% (inactive) and -12.2% (inactive).

In the case of `CCCCCCCCCCCCCl`, the Potency result in [1], in assay [2], in assay [4], in assay [5], in [6] and in [8] was “inactive” throughout. Besides, in [3], the compound was called inactive. Moreover, in [7], the Potency result is “inactive and 24.5 µM (active)”.

For `CCCCOCC1CO1` (stereo not given), the Potency result in [1], in [2], in [4], in [5], in assay [6] and in assay [8] was “inactive” in each case. The compound was called inactive in assay [3]. Besides, the activity change, positive = activation in assay [9] was 0.0042% (inactive) and -11% (inactive). In addition, the Potency result in assay [7] was “inactive and 19.5 µM (active)”.

For `Cc1ccc([N+](=O)[O-])cc1`, the Potency entry in [1], in assay [2], in assay [4], in [5], in [6] and in assay [7] was “inactive” in each case. For the same compound, the Potency entry in assay [8] is “inactive”. The compound was called inactive in assay [3].

In the case of `Oc1ccc(Cl)cc1Cl`, the Potency entry in [1], in [2], in assay [4], in [6], in assay [7] and in [8] was “inactive” throughout. Also, the call in assay [3] was inactive. The activity change, positive = activation in [9] is -0.925% (inactive) and -0.996% (inactive).

For the compound `Clc1cccc(C(Cl)(Cl)Cl)n1`, the Potency result in assay [1], in assay [2], in assay [4], in assay [5], in assay [6] and in assay [7] was “inactive” in each case. The Potency entry in assay [8] is “inactive”. For the same compound, the outcome in assay [3] was inactive.

`CCCCSP(=O)(SCCCC)SCCCC`: the Potency entry in [1], in assay [2], in [4], in assay [5], in [6] and in assay [7] was “inactive” in each case. The Potency result in assay [8] was “inactive”. Moreover, the outcome in [3] was inactive.

Take `Nc1ccc2ccccc2c1`: the Potency result in assay [1], in [2], in assay [4], in [6], in assay [7] and in assay [8] was “inactive” in each case. Also, in assay [3], the compound was classed as inactive. Moreover, in assay [9], the activity change, positive = activation is 30.3% (active).

Regarding `CCOP(=S)(OCC)SCn1c(=O)oc2cc(Cl)ccc21`, the Potency entry in assay [1], in assay [2], in assay [5], in assay [7] and in assay [8] was “inactive” in each case. Also, the outcome in assay [3] was inactive. The Potency in assay [6] was 29.5 µM (active).

Consider `CN(C)c1nc(=O)n(C2CCCCC2)c(=O)n1C`, for which the Potency entry in [1], in [2], in assay [4], in assay [6], in assay [7] and in assay [8] was “inactive” in each case. Moreover, the compound was called inactive in assay [3].

For the compound `Cc1ccc(N=CN(C)C=Nc2ccc(C)cc2C)c(C)c1`, the Potency in assay [1] is 43.8 µM (active) and 30.9 µM (active) and inactive; in assay [4], 101 µM (active) and inactive; in assay [6] it was 43.8 µM (active) and 43.6 µM (active) and inactive. Also, the Potency result in assay [2], in assay [7] and in assay [8] was “inactive” in each case. Also, in assay [3], the compound was classed as inactive.

Regarding `Cc1cccc(N=Nc2ccc(N(C)C)cc2)c1`, the Potency result in [1], in [10], in assay [5], in assay [7] and in assay [8] was “inactive” in each case. Further, the compound was called inactive in assay [3]. Also, in assay [4], the Potency was 101 µM (active). The activity change, positive = activation in [9] is 234% (active) and 86.9% (active).

In the case of `Nc1ncn[nH]1`, the Potency result in assay [1], in [2], in assay [4], in [5], in assay [6] and in [7] was “inactive” each time. The Potency entry in assay [8] was “inactive”. In assay [3], the compound was called inactive.

Regarding `CCC[CH2][Sn]([Cl])([Cl])[CH2]CCC`, the Potency in assay [1] was 624 nM (active) and 977 nM (active); in [2], 1.28 µM (active) and 1.27 µM (active); in assay [4], 11.4 µM (active) and 25.3 µM (active); in assay [5], 313 nM (active) and 219 nM (active); in assay [6], 99 nM (active) and 123 nM (active); in assay [8], 198 nM (active) and 138 nM (active). The activity change, positive = activation in assay [9] is -84.1% (inactive) and -80% (inactive). In [7], the Potency entry is “inactive”.
